Screen size: about 210,000 compounds; about 730 (0.35%) were called active. A call without a number means that no potency is given here. Inconclusive results (about 1%) are left out. Calls come from the whole dose curve; as a rule, active = well fitted inhibition curve with a large enough effect; inconclusive = small, poorly fitted or top-dose-only effect; inactive = no such curve, though single readings can be large or run the other way. This excerpt belongs to a sample that is enriched for actives.

Consider 48 molecules from PubChem BioAssay AID1457 (National Center for Advancing Translational Sciences (NCATS), 2008).
Potency is the fitted concentration of half-maximal effect.

This assay is described as follows: qHTS Assay for Identifying the Cell-Membrane Permeable IMPase Inhibitors: Potentiation with Lithium.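 Note: IP1 builds up when IMPase is blocked and the TR-FRET signal falls; nearly all actives have a fitted effect of over 50% in size.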 Conditions: CHO-M1 cells, IP1 TR-FRET (IP-One), carbachol + lithium; series mostly up to 59.4 µM. The text has this:
NIH Chemical Genomics Center [NCGC]
NIH Molecular Libraries Probe Production centers Network [MLPCN]
Assay Submitter (PI): Wei Zheng
Lithium has been widely used for the treatment of bipolar disorder. But lithium has a narrow therapeutic index and it can cause side effects such as thirst, weight gain, tremor, polyuria and memory problems. Although the mechanism for lithium action in treatment of bipolar disorder is still not fully understood, inhibition of inositol monophosphatase (IMPase) and the subsequent depletion of the inositol pool in living cells have been implicated as the primary therapeutic benefit of lithium therapy. Therefore, a selective IMPase inhibitor with reduced side effects might be a good drug candidate to replace lithium for the treatment of bipolar disorder. Several IMPase inhibitors have been discovered previously. However, they are not suitable for therapeutic use because of their poor cell membrane penetrability or oral bioavailability; the development of new cell-permeable IMPase inhibitors is needed.
IMPase catalyzes the hydrolysis of inositol-1-phosphate (IP1) to release free inositol. Binding of an agonist to a Gq coupled GPCR results in the activation of PLC, which hydrolyzes the PIP2 to form inositol-1,4,5-trisphosphate (IP3) and diacyl glycerol (DAG). While DAG activates protein kinase C (PKC), IP3 triggers the elevation of intracellular free Ca2+. The IP3 is very rapidly inactivated by hydrolysis to IP2, IP1 and then inositol by a series of enzymes including IMPase. Free inositols are used for synthesis of PI and thus start another inositol cycle.
To identify new cell-permeable IMPase inhibitors, we developed a cell-based IMPase assay in which the cytosolic IP1 is measured by a time-resolved fluorescence resonance energy transfer (TR-FRET) assay. In this assay, an IP1 specific antibody is used to detect the labeled IP1 tracer. When the cell lysate contains the elevated IP1 due to the inhibition of IMPase, the TR-FRET between the labeled antibody and IP1 tracer is disrupted resulting in a reduction in the total signal. Since the TR-FRET is used, this cell-based assay is a homogenous assay without cell wash and medium change that is suitable for assay miniaturization and HTS. In this particular assay, a small amount of lithium is added to potentiate the response of weak activators.
NCGC Assay Protocol Summary:
A Chinese hamster ovary (CHO) cell line stably expressing the M1 receptor (CHO-M1) was obtained from ATCC and maintained in F-12 Kaighn's media (Invitrogen, Carlsbad, CA) supplemented with 10 % FBS, 100 units/ml penicillin, 100 ug/ml streptomycin and 250 ug/ml geneticin at 37C, 5% CO2 in a humidified atmosphere. Before the assay, aliquots of cells were frozen and stored at -135C. The assay was performed in 1536-well format. Data are reported for both the ratio of the two emission wavelengths, and also for the component 'donor' channel, Em2=620. […] AC50 values were determined from concentration-response data modeled with the standard Hill equation.
(1) Frozen CHO-M1 cells were thaw, washed once with fresh media and resuspended in F12K media containing 10% FBS, 100 units/ml penicillin and 100 ug/ml streptomycin. Cells were plated at 4ul/well (2000 cells) in white, tissue culture treated 1536-well plates, and then cultured at 37C, 5 % CO2 for 16 to 30 hours.
(2) Add 23 nl/well of compound in DMSO solution. The final titration for each compound was between 0.6 nM and 46 uM.
(4) Incubation at 37C, 5 % CO2 for 30 min.
(5) Add 1 ul/well of d2-conjugated IP1 (d2-IP1) and 1 ul/well of Eu+ cryptate conjugated anti-IP1 antibody (Eu+-Ab) prepared in the cell lysis buffer, both from the IP-One kit (Cisbio, MA).
(6) Incubate at room temperature for 10 minutes.
(7) Detect the assay plate (Ex = 320, Em1 =665 and Em2 620) in a ViewLux plate reader.
On to `CCCCCCCC1=Cc2ccc(F)cc2C(C(C(=O)OC)C(=O)OC)N1C(=O)OC` (stereo not drawn), for which the Potency entry is “inactive”. Under `CCN(CC)CCN1C(=O)C(=O)/C(=C(/O)c2ccccc2)C1c1ccccc1F` (stereo not drawn) stands “inactive”; under `CC(O)[C@@H](N)C(=O)O` (stereo partly drawn), “inactive”; under `COc1cccc(C2/C(=C(/O)c3ccncc3)C(=O)C(=O)N2CCCN(C)C)c1` (stereo not drawn), “inactive”. As for `CCOC(=O)C1=C(C(=O)OCC)C(C(=O)OCC)N(S(=O)(=O)C(F)(F)F)c2ccccc21` (stereo not drawn), the Potency entry is “inactive”.

`C=CC1(C)CC(=O)C2(O)C(C)(O1)C(OC(C)=O)C(O)C1C(C)(C)CCC(O)C12C` (stereo not drawn): the Potency entry was “inactive”. Take `CC(Nc1oc(-c2ccccc2)nc1-c1ccccc1)c1ccccc1` (stereo not drawn): the Potency result was “inactive”. As for `Cc1nnc(NC(=O)CSc2nc(C3CCCCC3)nc3ccccc23)s1`, the Potency is 6.31 µM (active).

For `CCCC(=O)n1nc(-c2ccccc2)nc1N`, the Potency result was “inactive”. `COc1cc(OC)c2c(c1)OC(=O)CC2c1cc(OC)c(OC)c(OC)c1` (stereo not drawn): the Potency entry is “inactive”. With `C=CC1=C2C=C(C3CC3)N(C(CO)CO)C=C2C(=O)C(C)(OC(=O)c2ccco2)C1=O` (stereo not drawn), the Potency result was “inactive”. For the molecule `O=C(c1ccco1)N1CCC2(CC1)CCN(c1ncccn1)CC2`, the Potency result is “inactive”. On to `COC(=O)CC1c2ccccc2C(Cc2ccc(OC)cc2)=C(C)N1C(=O)OC` (stereo not drawn), for which the Potency result is “inactive”. Consider `COC(=O)c1c(-c2cccs2)csc1NC(=O)CSc1ncnc2sc(C)c(C)c12`, for which the Potency is 28.2 µM (active). Consider `C=CCOC(=O)NC(c1ccc(F)c(F)c1)C(C(=O)COC)C(=O)OC` (stereo not drawn), for which the Potency result is “inactive”. Take `C[C@H]1Cc2c(COc3ccccc3)nc3c(c2CO1)CN(C(=O)Nc1cccc(C#N)c1)CC3`: the Potency result was “inactive”. `COC(=O)C(C(=O)OC)C1c2ccccc2C=C(C2CC2)N1C(=O)OC` (stereo not drawn): the Potency result is “inactive”. For `O=C(COC(=O)c1ccccc1)Nc1ccccc1Sc1ccccc1`, the Potency result was “inactive”. Under `COc1ccc2c(c1)O[C@@H](c1ccc3c(c1)OCO3)[C@H](OC(=O)NCc1ccco1)C2=O` stands “inactive”. In the case of `CC(C)(C)OC(=O)NCCCC1=CC2=CC(=O)C(C)(OC(=O)c3ccco3)C(=O)C2=CO1` (stereo not drawn), the Potency result is “inactive”.

With `COc1cc(C2/C(=C(\O)c3ccc4c(c3)CC(C)O4)C(=O)C(=O)N2Cc2ccco2)ccc1O` (stereo not drawn), the Potency result is “inactive”. On to `C[C@@H]1C(c2ccc(F)cc2)=NN(c2ccc(Br)cc2)[C@H]1C(=O)N1CCOC1=O`, for which the Potency result was “inactive”. With `COc1ccc(-c2nc3c(c4c2C[C@H](c2ccccc2)OC4)CN(C(=O)c2ccco2)CC3)c(C)c1`, the Potency result was “inactive”. Take `CCOC(=O)C1=C(C)c2ccccc2OC1(C)C(=O)OCC` (stereo not drawn): the Potency result is “inactive”. Turning to `CCCCCCCC/C=C\CCCCCCCC(=O)OC[C@H](CO)OC(C)=O`, the Potency result is “inactive”. Under `COc1ccc(CCCOC(Cn2ccnc2)c2ccc(OC)cc2)cc1` (stereo not drawn) stands “inactive”; under `CCCCC/C=C\C/C=C\CCCCCCCCCC(N)=O`, “inactive”. For `CN(C)c1nc(-c2cccnc2)nc(-c2ccc(Cl)cc2)c1C#N`, the Potency is 7.94 µM (active). `NC(=O)COc1ccc2c3c(c(=O)oc2c1)CCCCC3`: the Potency entry is “inactive”.

On to `COC(=O)C1=C(C(=O)OC)[C@@H]2N(C)c3ccccc3[C@@]23C[C@@H](C(=O)OC)N(C(C)=O)C3=N1`, for which the Potency result is “inactive”. Turning to `C=CCN(CC=C)S(=O)(=O)c1ccc(C(=O)Nc2sc3c(c2C(N)=O)CCCCC3)cc1`, the Potency was 10 µM (active). As to `Cc1nc2cc(NC(=O)CSc3nc4c(C)cccc4cc3C#N)ccc2s1`, the Potency is 11.2 µM (active). As for `Cc1ccc(C)c(S(=O)(=O)N2CC(=O)Nc3ccccc32)c1`, the Potency entry was “inactive”. As to `Cc1csc(-c2coc3cc(O[C@@H]4O[C@H](CO)[C@@H](O)[C@@H](O)[C@H]4O)ccc3c2=O)n1`, the Potency result is “inactive”. On to `O=C(COC(=O)Cn1cnc2ccccc21)Nc1cccc2c1C(=O)c1ccccc1C2=O`, for which the Potency entry is “inactive”.

Consider `O=C(Nc1c(-c2ccccc2)nc2c(Br)cc(Br)cn12)c1ccco1`, for which the Potency is 10 µM (active). `Nc1c(C(=O)NCc2ccccc2)sc2nc3c(cc12)C(=O)CCC3`: the Potency result is “inactive”.

With `Cc1c(Cc2ccccc2)c(=O)oc2cc(OCC(N)=O)ccc12`, the Potency entry was “inactive”. Under `CCCCC/C=C\CC1OC1CCCCCCCC(=O)O` (stereo not drawn) stands “inactive”; under `CC(C)(Oc1ccc(C2CC2(Cl)Cl)cc1)C(=O)O` (stereo not drawn), “inactive”; under `CC1(OC(=O)c2ccc(Cl)nc2)C(=O)Cc2cc(-c3ccsc3)ncc2C1=O` (stereo not drawn), “inactive”. Consider `COc1ccc(-c2nc3c(c4c2C[C@H](c2ccccc2)OC4)CN(S(=O)(=O)c2c(C)noc2C)CC3)c(C)c1`, for which the Potency result is “inactive”. With `Cc1ccc(S(=O)(=O)N2CC(=O)Nc3ccccc32)cc1C`, the Potency result is “inactive”.

Consider `O=C(c1ccco1)N1CCC2(CC1)CN(c1ncccn1)C2`, for which the Potency entry was “inactive”.

In the case of `CCCCC/C=C\C/C=C\CCCCCCCCCC(=O)O`, the Potency result was “inactive”. In the case of `CN(C)[C@@H]1C(=O)C(C(N)=O)=C(O)[C@@]2(O)C(=O)C3=C(O)c4c(O)ccc(Cl)c4[C@@H](O)[C@H]3C[C@@H]12`, the Potency was 3.98 µM (active). As for `CC1=C2[C@@H](O)[C@H]([C@@H](C)C(=O)NCCC(C)C)CC[C@@]2(C)C=CC1=O`, the Potency result was “inactive”.

For `C#CCCOC(=O)N1C2=NC(C(=O)OC)=C(C(=O)OC)[C@@H]3N(C)c4ccc(OC)cc4[C@]23C[C@H]1C(=O)OC`, the Potency entry was “inactive”.
